What all share (assay): protein-binding microarray (PBM); PBM: ~300 nM protein, 6 mM HEPES pH 7.8, 80 mM KCl, 0.5 mM EDTA, 0.5 mM EGTA, 6% glycerol, 35 ng/ul poly-dIdC, 1% milk, 1 h, room temperature; Ap Aiptasia and Nv Nematostella (sea anemones) / Co Capsaspora / Aq Amphimedon (sponge) / Dm Drosophila / Hu human; RHD is the Rel homology domain; high values mean tight binding
Conditions in all cases: dsDNA, one strand shown

Experiment [1] concerns the target T1, GST-Ap-NF-kB RHD (Exaiptasia pallida (Aiptasia), UniProt A0A913YAJ5 2-422).
T1 sequence: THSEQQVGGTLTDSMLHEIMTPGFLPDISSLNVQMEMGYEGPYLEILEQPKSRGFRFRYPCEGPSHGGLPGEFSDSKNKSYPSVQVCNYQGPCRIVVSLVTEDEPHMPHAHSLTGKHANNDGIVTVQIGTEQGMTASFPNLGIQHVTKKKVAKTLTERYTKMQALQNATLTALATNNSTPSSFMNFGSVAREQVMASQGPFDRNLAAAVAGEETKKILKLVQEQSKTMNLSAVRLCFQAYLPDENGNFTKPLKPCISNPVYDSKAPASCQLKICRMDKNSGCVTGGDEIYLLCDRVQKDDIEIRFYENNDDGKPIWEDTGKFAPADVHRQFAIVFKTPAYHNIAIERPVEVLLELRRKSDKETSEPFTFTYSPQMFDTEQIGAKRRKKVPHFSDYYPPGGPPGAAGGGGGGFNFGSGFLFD

For experiment [2], the target named is T2, GST-Nv-NF-kB (Cys allele) (Nematostella vectensis, UniProt E5G601 2-411).
T2 sequence: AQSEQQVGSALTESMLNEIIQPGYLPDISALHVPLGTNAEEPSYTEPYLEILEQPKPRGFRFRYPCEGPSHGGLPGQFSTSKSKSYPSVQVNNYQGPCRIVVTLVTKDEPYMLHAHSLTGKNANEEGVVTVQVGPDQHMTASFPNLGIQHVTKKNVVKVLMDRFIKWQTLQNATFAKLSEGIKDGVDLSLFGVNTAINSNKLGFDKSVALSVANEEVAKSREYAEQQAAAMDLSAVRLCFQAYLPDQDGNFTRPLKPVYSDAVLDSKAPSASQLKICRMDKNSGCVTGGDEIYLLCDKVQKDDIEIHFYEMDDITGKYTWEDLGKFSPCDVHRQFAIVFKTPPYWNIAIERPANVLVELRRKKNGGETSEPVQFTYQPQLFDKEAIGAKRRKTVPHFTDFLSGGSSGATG

Experiment [3] has as its target T3, GST-Co-NF-kB (Capsaspora owczarzaki, UniProt F1ARL5 200-546).
T3 sequence: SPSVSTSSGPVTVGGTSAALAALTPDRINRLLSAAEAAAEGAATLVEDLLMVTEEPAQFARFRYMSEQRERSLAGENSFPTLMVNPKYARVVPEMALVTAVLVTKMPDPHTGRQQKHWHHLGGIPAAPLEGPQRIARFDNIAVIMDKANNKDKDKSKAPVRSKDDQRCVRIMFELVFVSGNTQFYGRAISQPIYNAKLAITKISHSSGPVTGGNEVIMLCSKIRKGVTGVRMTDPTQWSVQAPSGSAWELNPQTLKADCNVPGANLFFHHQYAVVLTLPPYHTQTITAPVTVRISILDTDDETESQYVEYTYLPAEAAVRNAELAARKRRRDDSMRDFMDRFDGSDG

The target in experiment [4] is T4, GST-Dm-Relish (Drosophila melanogaster, UniProt Q94527 99-473).
T4 sequence: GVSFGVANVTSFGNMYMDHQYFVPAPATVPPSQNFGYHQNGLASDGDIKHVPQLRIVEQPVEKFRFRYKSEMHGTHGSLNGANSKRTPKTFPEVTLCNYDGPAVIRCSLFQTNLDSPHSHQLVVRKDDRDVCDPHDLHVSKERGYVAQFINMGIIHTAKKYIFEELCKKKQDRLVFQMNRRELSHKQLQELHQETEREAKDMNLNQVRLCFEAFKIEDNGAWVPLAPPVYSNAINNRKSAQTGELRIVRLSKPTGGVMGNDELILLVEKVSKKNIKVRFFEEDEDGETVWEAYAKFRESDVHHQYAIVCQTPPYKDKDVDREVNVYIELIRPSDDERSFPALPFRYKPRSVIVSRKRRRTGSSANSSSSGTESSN

Experiment [5] has as its target T5, GST-Aq-NF-kB (Amphimedon queenslandica, UniProt A9Y5G7 2-389).
T5 sequence: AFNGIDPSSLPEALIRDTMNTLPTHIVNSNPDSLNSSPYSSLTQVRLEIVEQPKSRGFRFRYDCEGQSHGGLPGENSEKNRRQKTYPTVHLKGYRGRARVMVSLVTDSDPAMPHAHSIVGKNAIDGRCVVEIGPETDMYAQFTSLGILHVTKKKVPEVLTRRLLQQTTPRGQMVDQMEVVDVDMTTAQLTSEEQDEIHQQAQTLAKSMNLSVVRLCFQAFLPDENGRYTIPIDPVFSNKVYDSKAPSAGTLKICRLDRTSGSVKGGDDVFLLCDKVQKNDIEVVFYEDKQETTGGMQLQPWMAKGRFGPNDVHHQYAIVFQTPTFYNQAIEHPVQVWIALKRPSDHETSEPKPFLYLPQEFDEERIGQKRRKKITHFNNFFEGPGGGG

For “CCGATTAACATCAGGGGAAGGACTGATGTTAATCGGGTCTTGATTCGCTTGACGCTGCTG”, the binding signal in experiment [1] worked out at 4.32 z-score; in experiment [2], 4.53 z-score; in experiment [3], 4.12 z-score; in experiment [4] it was 8.23 z-score; in experiment [5] it was 5.22 z-score.
In the same order, the values of “CCGATTAACATCAGGGGTAAAACTGATGTTAATCGGGTCTTGATTCGCTTGACGCTGCTG” are 2.3 z-score, 1.97 z-score, 6.26 z-score, 1.85 z-score and 2.73 z-score.
For “CCGATTAACATCAGGGAATGCACTGATGTTAATCGGGTCTTGATTCGCTTGACGCTGCTG”, in that order: 1.84 z-score, 3.18 z-score, 1.11 z-score, 5.07 z-score and 4.84 z-score.
In the same order, the values of “CCGATTAACATCACCTTCCCCCCTGATGTTAATCGGGTCTTGATTCGCTTGACGCTGCTG” are 4.15 z-score, 4.07 z-score, 7.1 z-score, 3.79 z-score and 4.32 z-score.
Regarding “CCGATTAACATCAGGGGGTCACCTGATGTTAATCGGGTCTTGATTCGCTTGACGCTGCTG”, the binding signal in experiment [1] was 3.61 z-score; in experiment [2], 2.23 z-score; in experiment [3], 1.96 z-score; in experiment [4] it was 6.03 z-score; in experiment [5], 4.39 z-score.
In the same order, the values of “CCGATTAACATCAGACTTCCCCATGATGTTAATCGGGTCTTGATTCGCTTGACGCTGCTG” are 4.7 z-score, 5.64 z-score, 4.24 z-score, 4.24 z-score and 4.9 z-score.
Turning to “CCGATTAACATCAAATTCCCACTTGATGTTAATCGGGTCTTGATTCGCTTGACGCTGCTG”, the binding signal in experiment [1] stood at 2.15 z-score; in experiment [2], 4.13 z-score; in experiment [3], 2.26 z-score; in experiment [4] it was 4.38 z-score; in experiment [5], 2.47 z-score.
In the same order, the values of “CCGATTAACATCAGGGGAACACATGATGTTAATCGGGTCTTGATTCGCTTGACGCTGCTG” are 4.8 z-score, 5.02 z-score, 6.41 z-score, 4.31 z-score and 4.1 z-score.
Turning to “CCGATTAACATCACGCAACCCCCTGATGTTAATCGGGTCTTGATTCGCTTGACGCTGCTG”, the binding signal in experiment [1] was found to be 5.37 z-score; in experiment [2], 3.7 z-score; in experiment [3], 2 z-score; in experiment [4], 5.08 z-score; in experiment [5] it was 3.89 z-score.
For “CCGATTAACATCAAGGGAATCCCTGATGTTAATCGGGTCTTGATTCGCTTGACGCTGCTG”, in that order: 6.73 z-score, 6.1 z-score, 2.83 z-score, 9.2 z-score and 6.63 z-score.
In the same order, the values of “CCGATTAACATCAGGGAATCCACTGATGTTAATCGGGTCTTGATTCGCTTGACGCTGCTG” are 3.05 z-score, 3.31 z-score, 2.25 z-score, 7.85 z-score and 5.29 z-score.
With “CCGATTAACATCAAAATTCCCGGTGATGTTAATCGGGTCTTGATTCGCTTGACGCTGCTG”, the binding signal in experiment [1] worked out at 4.57 z-score; in experiment [2], 5.96 z-score; in experiment [3] it was 5.57 z-score; in experiment [4], 6.54 z-score; in experiment [5], 5.5 z-score.
In the same order, the values of “CCGATTAACATCAGGGGGGGTGATGATGTTAATCGGGTCTTGATTCGCTTGACGCTGCTG” are 3.51 z-score, 4.08 z-score, 4.48 z-score, 4.26 z-score and 4.36 z-score.
For “CCGATTAACATCAAAGAAATCCCTGATGTTAATCGGGTCTTGATTCGCTTGACGCTGCTG”, in that order: 4.82 z-score, 4.34 z-score, 1.36 z-score, 6.17 z-score and 4.61 z-score.
For “CCGATTAACATCACGGGATTTACTGATGTTAATCGGGTCTTGATTCGCTTGACGCTGCTG”, in that order: 2.52 z-score, 2.6 z-score, 1.01 z-score, 7.12 z-score and 3.52 z-score.
As to “CCGATTAACATCAGAAATTCCCATGATGTTAATCGGGTCTTGATTCGCTTGACGCTGCTG”, the binding signal in experiment [1] is 4.5 z-score; in experiment [2], 6.44 z-score; in experiment [3], 4.07 z-score; in experiment [4], 5.05 z-score; in experiment [5], 4.99 z-score.
For “CCGATTAACATCAAAATAATCCCTGATGTTAATCGGGTCTTGATTCGCTTGACGCTGCTG”, in that order: 6.46 z-score, 4.62 z-score, 2.45 z-score, 4.15 z-score and 5.15 z-score.
In the same order, the values of “CCGATTAACATCAGGGGAGGTACTGATGTTAATCGGGTCTTGATTCGCTTGACGCTGCTG” are 4.21 z-score, 3.43 z-score, 3.96 z-score, 6.44 z-score and 4.35 z-score.

(Values after PMC5700166.)
